High-throughput results deposited in PubChem BioAssay by National Center for Advancing Translational Sciences (NCATS).
ELG1 genotoxic – qHTS screen for small molecules that induce genotoxicity in human embryonic kidney (HEK293T) cells expressing luciferase-tagged ELG1. HEK293T ELG1-luciferase reporter, luminescence, 16 h. Potency, µM (highest dose often 46 µM), actives largely listed as activators. 1.3% of 330,000 active. AID 504466, 2011; further: nearly all actives have a fitted effect of over 60% in size
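Quantitative HTS format in 1536-well plates. HEK293T ELG1-luciferase reporter cells receive test compound and are incubated 16 hr at 37 °C, 5% CO2; ONE-Glo added, 30 min room temperature, then luminescence read.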
FLuc counter – qHTS profiling assay for firefly luciferase inhibitor/activator using purifed enzyme and Km concentrations of substrates (counterscreen for miR-21 project). Luciferin 4-monooxygenase (Photinus pyralis), P08659. purified FLuc, Km substrates, luminescence inhibition. Potency, µM (highest dose often 57.5 µM), hits mostly inhibitors. 6.9% of 360,000 active; further: nearly all actives have a fitted effect of over 55% in size
Target sequence (P08659 whole entry, looked up): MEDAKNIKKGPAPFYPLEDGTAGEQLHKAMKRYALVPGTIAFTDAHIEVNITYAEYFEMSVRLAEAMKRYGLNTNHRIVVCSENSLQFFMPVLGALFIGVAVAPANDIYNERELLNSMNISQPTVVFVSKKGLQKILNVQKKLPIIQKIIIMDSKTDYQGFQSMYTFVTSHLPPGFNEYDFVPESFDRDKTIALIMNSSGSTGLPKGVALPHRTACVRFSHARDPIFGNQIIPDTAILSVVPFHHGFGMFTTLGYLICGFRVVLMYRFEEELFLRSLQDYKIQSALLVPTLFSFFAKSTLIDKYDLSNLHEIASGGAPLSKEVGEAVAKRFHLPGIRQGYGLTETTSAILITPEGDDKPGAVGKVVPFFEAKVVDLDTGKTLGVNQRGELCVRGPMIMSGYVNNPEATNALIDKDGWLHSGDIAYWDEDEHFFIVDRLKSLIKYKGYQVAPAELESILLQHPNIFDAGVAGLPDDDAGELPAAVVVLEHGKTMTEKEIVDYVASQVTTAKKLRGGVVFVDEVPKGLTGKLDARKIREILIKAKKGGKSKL
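Purified P. pyralis luciferase, 10 nM final, with Km-level 10 uM D-luciferin and 10 uM ATP in 50 mM Tris acetate pH 7.5, 10 mM Mg acetate, 0.01% Tween-20, 0.05% BSA; 6-point qHTS titration about 60 µM downward; luminescence read.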
SMN2 splice enh – qHTS Assay for Enhancers of SMN2 Splice Variant Expression; HEK293 SMN2-luciferase splicing reporter, luminescence, 30-36 h; Potency, µM (top dose mostly 46.1 µM), actives largely listed as activators; 2.8% of 210,000 active; AID 1458, 2008; further: nearly all actives have a fitted effect of over 55% in size
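qHTS luciferase splicing reporter: luminescence rises when SMN2 exon 7 is included in transfected HEK293 cells. Compound exposure lasted 30-36 h at 37C, with 4.5 mM final sodium butyrate as control, followed by a ONE-Glo read.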
p53 reactivation – qHTS assay for re-activators of p53 using a Luc reporter; H1299 p53-A138V BP100-luciferase reporter, luminescence, 24 h; Potency, µM (series often up to 92.2 µM), actives largely listed as activators; 0.063% of 320,000 active; AID 504706, 2011; further: nearly all actives have a fitted effect of over 45% in size
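H1299 (p53-null), stable ts p53-A138V + BP100-Luc; 1000 cells/well, Opti-MEM/10% FBS; cpd 4 pt, 1:5; 24 h, 37 deg C, 5% CO2; detection reagent 10 min RT; luminescence.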
NPC1 prom act – qHTS Assay for NPC1 Promoter Activators; Potency, µM (titrated, usually from 9.22 µM), hits mostly activators; AID 485313, 2010; Huh7 NPC1 promoter luciferase reporter, 24 h; 2.4% of 320,000 active; further: nearly all actives have a fitted effect of over 60% in size
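Compounds in DMSO were transferred onto Huh7 NPC1-luciferase reporter cells pre-incubated 2 h; after 24 h at 37 °C, Amplite reagent was dispensed and luminescence recorded 10 min later.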
Rab9 prom act – qHTS Assay for Rab9 Promoter Activators; 2.8% of 320,000 active; Potency, µM (top dose mostly 9.22 µM), actives largely listed as activators; Huh7 Rab9 promoter-luciferase reporter, luminescence, 24 h; further: nearly all actives have a fitted effect of over 60% in size
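Cells were plated at 1500 per well in reduced-serum medium with 10% FBS and left 2 h. Compound in DMSO was then added for 24 h at 37 °C. Reporter signal was read by luminescence after 10 min with luciferase detection reagent.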
Hits are given with their value; – = inactive; ? = inconclusive; · = no result given; [ ] = another dose, or the depositor's remark. The list is not random: actives were taken first. Their share in the collection is about 7.4%. The call rests on the fitted dose curve; in most records, active means well fitted curve in the direction sought with a large enough effect; inconclusive means small, poorly fitted or top-dose-only effect, or another doubt; inactive means no such curve, though single readings can be large; an effect the other way counts as inactive or inconclusive.

SMILES | ELG1 genotoxic | FLuc counter | SMN2 splice enh | p53 reactivation | NPC1 prom act | Rab9 prom act
O=C(c1ccncc1)N1CCC[C@@]2(CCN(C(c3ccccc3)c3ccccc3)C2)C1 | · | · | – | · | · | ·
CCOc1ccc(NC(=O)CN2C(=O)c3ccccc3Sc3ccc(C(=O)OC)cc32)cc1 | · | – | · | · | · | ·
Cc1ccc(C)c(N2CCN(CCCNC(=O)c3nnc(Cc4ccc(F)cc4Cl)o3)CC2)c1 | · | – | – | · | · | ·
CC1CCN(c2ccc(NC(=S)NC(=O)c3ccco3)cc2)CC1 | – | 12µM | – | ? | – | ?
O=C(Nc1cccc(-c2nc3ccccc3s2)c1)c1cc(=O)c2ccccc2o1 | – | – | – | – | – | –
COc1ccc(CN2CC[C@@H](N3CCOCC3)[C@H](O)C2)cc1F | – | – | · | – | – | –
COc1ccc(Oc2nnnn2-c2ccccc2)cc1 | – | ? | – | – | – | –
O=C(NC1CCS(=O)(=O)C1)c1ccc(-c2ccc(Br)cc2)o1 (centres undefined) | – | ? | – | – | – | –
O=C(OCC(=O)N1CCN(c2ccccc2)CC1)c1ccccc1[N+](=O)[O-] | 5.2µM | 6.7µM | · | ? | 3.5µM | 3.2µM
Cc1[nH]c2ccc(C(=O)Nc3ccc(F)cc3)cc2c1C | · | 24µM | · | · | · | ·
COc1cccc(-c2cc(C(=O)NN3CCOCC3)c3ccccc3n2)c1 | – | – | – | – | – | –
O=C(CNC(=O)c1ccccc1F)c1ccccc1 | 4.1µM | 3.4µM | · | · | 0.45µM | 0.45µM
COc1ccccc1NC(=O)COC(=O)/C=C/c1ccc2c(c1)OCO2 | ? | 11µM | – | – | – | –
Clc1ccc(-c2nc(Cc3ccccc3Cl)no2)cc1 | – | 15µM | – | ? | – | –
O=C(/C=C/c1ccoc1)c1ccccc1O | ? | 9.5µM | – | ? | – | –
O=C(NC1CCCCCC1)c1ccc(OCC2CCCO2)cc1 (centres undefined) | ? | 12µM | 13µM | – | ? | 2µM
COCCC1CCCCN1C(=O)c1ccc2nc(Cc3ccccc3F)oc2c1 (centres undefined) | 10.3µM | 8.49µM | · | – | 1.78µM | 2.82µM
O=C(N/N=C/c1cc2c(cc1Br)OCO2)c1ccccn1 | ? | 2.7µM | · | – | 2.5µM | 1.3µM
C/C(=N\NC(=O)c1nc2ccccn2c1C)c1ccco1 | ? | ? | – | – | ? | 2.51µM
COC(=O)c1c(NC(=O)Cc2cccs2)sc2c1CCC(C)C2 (centres undefined) | – | 17µM | – | – | – | ?
CCOC(=O)c1cnc2c(ccc3ccccc32)c1Nc1ccc(N(C)C)cc1 | · | – | – | · | · | ·
Cc1ccnc(NC(=O)c2ccc(N3C(=O)CCC3=O)cc2)c1 | – | 19µM | – | – | ? | ?
NCCC[C@@H](CC(=O)N[C@@H]1CCCC[C@H]1C(=O)N[C@H](CC(=O)N[C@@H](CCC(=O)O)CC(=O)O)Cc1ccccc1)NC(=O)C[C@H](Cc1ccccc1)NC(=O)[C@@H]1CNCC[C@H]1N | · | · | – | · | · | ·
O=C(NCCCn1ccnc1)/C(=C\c1ccc(Br)cc1)NC(=O)c1ccccc1 | – | – | · | – | – | –
CC1CCN(CC(O)COc2ccc(-c3ccccc3)cc2)CC1 (centres undefined) | – | – | · | · | – | –
SMILES | ELG1 genotoxic | FLuc counter | SMN2 splice enh | p53 reactivation | NPC1 prom act | Rab9 prom act
Cc1ccc(F)cc1NC(=O)COC(=O)c1ccc2ncsc2c1 | – | – | · | – | – | –
O=C(Nc1cccc(N2C(=O)C3CCCCC3C2=O)c1)c1ccccc1 (centres undefined) | – | 19µM | · | – | – | –
CCOC(=O)Cc1nn(C)c(=O)c2ccccc12 | – | – | 5.62µM | – | – | –
COc1cc(C(CC(=O)Nc2cc(C)ccn2)N2Cc3ccccc3C2=O)cc(OC)c1OC (centres undefined) | – | – | · | – | – | –
CC(=O)Nc1ccc(-c2csc(N3CCC(C(N)=O)CC3)n2)cc1 | · | – | · | · | · | ·
CCOC(=O)C1=C(C)NC(C)=C(C(=O)OCC)C1c1c(F)c(F)c(F)c(F)c1F | · | · | · | · | – | –
Cc1ccc(-c2nn(-c3ccccc3)cc2/C=N/n2c(-c3ccncc3)n[nH]c2=S)cc1 | – | – | · | – | – | –
COCCn1c(C)cc(C(=O)CSc2nncn2-c2ccccc2)c1C | – | 19µM | – | ? | – | –
O=S(=O)(N/N=C1\CC(c2ccccc2)Oc2ccccc21)c1ccccc1 (centres undefined) | – | – | – | – | – | –
COc1ccc2nc(NC(=O)CN3C(=O)NC4(CCCCC4)C3=O)sc2c1 | – | 15.1µM | · | – | – | –
Cc1ccc(CCNC(=O)c2ccc(CS(=O)(=O)c3ccc(Cl)cc3)o2)cc1 | · | – | · | · | · | ·
NNc1nc2sc3c(c2c(=O)n1Cc1ccccc1)CCC3 | – | 6.75µM | · | – | – | –
O=C(NCCc1ccccc1)c1cc(-c2ccccc2)nc2n[nH]c(-c3ccccc3)c12 | · | – | – | · | · | ·
C=C1C(CCl)(CCl)C2(Cl)C(Cl)C(Cl)C1(Cl)C2(Cl)Cl (centres undefined) | · | · | – | · | · | ·
Cc1cccc(C(=O)NCC(=O)OCc2nc(N)nc(Nc3ccccc3C)n2)c1 | – | · | · | – | · | ·
CN(C)c1ccc(/C=N/N2CCN(c3ccccn3)CC2)cc1 | ? | 4.8µM | · | – | ? | ?
CCC(C(=O)OC)n1nnc2sc(-c3ccccc3)cc2c1=O (centres undefined) | · | 19µM | – | · | · | ·
O=C(COc1ncnc2ccccc12)Nc1ccc(S(=O)(=O)N2CCOCC2)cc1 | – | – | · | – | – | –
O=C(NC1=NCCS1)c1sc2ccccc2c1Cl | 2.9µM | 2.1µM | 13µM | ? | 1.3µM | 1.1µM
C=CCn1c(C)cc(C(=O)COc2ccc(C)nc2[N+](=O)[O-])c1C | ? | ? | – | ? | – | –
NC(=O)C1CCN(c2nc(-c3ccc(C(F)(F)F)cc3)cs2)CC1 | · | 17µM | · | · | · | ·
c1ccc(-c2nnc3sc(-c4ccncc4)nn23)cc1 | – | – | 4.47µM | – | – | –
N/C(=N\c1nc2ccccc2o1)NC(=O)c1ccccc1 | 8.2µM | ? | – | ? | 3.98µM | ?
CC(OC(=O)c1ccc(Cl)cc1)C(=O)NCC1CCCCC1 (centres undefined) | – | – | · | – | – | –
Cc1ccc(C(=O)O/N=C/c2ccc(N(C)C)cc2)cc1 | – | ? | · | – | – | –
CSCCC(NC(=O)c1ccccc1Br)C(=O)NNC(=O)c1ccncc1 (centres undefined) | – | ? | · | – | – | –
Clc1ccc(-c2nn3c(-c4ccccc4)nnc3s2)cc1 | – | – | – | – | – | –
